The campaign covered roughly 93,000 compounds. About 160 (0.17%) were called active. This excerpt belongs to a sample that is enriched for actives. Values without a mark were called inactive.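 Rule for the calls: active = cell count reduction exceeding the screen mean by over 5 SD, scaled to untreated wells per plate (cut at about 78% in these data); inactive = the rest.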
Assay: cytotoxicity in TNFa-stimulated HUVEC, primary screen, cytotoxicity control for VCAM1 expression modulator project, imaging, Hoechst nuclei count (AID 848);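 note: cells counted after 24 h of TNF alpha exposure following the 1 h pretreatment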
Conditions: HUVEC TNFalpha-stimulated, at 2 µM, stronger effect = higher value

Question: Which cell count reduction does the source give for `Cc1cc(-c2cccs2)nc(-n2cccc2)n1` here?
Answer: 3.7%

Question: Which cell count reduction does the source give for `CCC(=O)NCCc1nc2ccccc2n1CC` here?
Answer: 14.3%

Question: Which cell count reduction does the source give for `CN(C(=O)CC(NC(=O)c1ccccc1)(c1ccccc1)c1ccccc1)c1ccccc1` here?
Answer: 3.7%

Question: Which cell count reduction does the source give for `Cc1cc2c(cc1C)N(C(=O)CN1C(=O)c3ccccc3C1=O)C(C)(C)c1ssc(=S)c1-2` here?
Answer: -9.3%

Question: With `CCC(C)n1c(-c2cc(OC)c(OC)c(OC)c2)nc2nc3ccccc3nc21` (stereo unspecified) as the compound, how does the cell count reduction read?
Answer: 5.6%

Question: With `O=C1CCN(C(=O)Nc2ccccc2)N1` as the compound, how does the cell count reduction read?
Answer: -11.8%

Question: For `COc1ccc(NC(=O)/C(Cl)=C(/Cl)S(=O)Cc2ccc(C)cc2)cn1` (stereo unspecified), which cell count reduction is on record?
Answer: 81.9% (active)

Question: With `N/C(=N\OC(=O)CCc1ccccc1)c1ccc(Cl)cc1` as the compound, how does the cell count reduction read?
Answer: -44%

Question: With `O=C(Oc1ccccc1)Oc1ccc2c(c1)oc(=O)c1ccccc12` as the compound, how does the cell count reduction read?
Answer: -8.6%

Question: Which cell count reduction does the source give for `CCc1ccc(C(=O)CSc2nnc(C)c(=O)[nH]2)cc1` here?
Answer: -4.6%

Question: With `O=C(Cc1ccc(S(=O)(=O)N2CCOCC2)s1)NCCC(c1ccccc1)c1ccccc1` as the compound, how does the cell count reduction read?
Answer: -20.2%

Question: With `O=C(NN1C(=O)C2C3C=CC(C4CC34)C2C1=O)c1ccc(Cl)cc1` (stereo unspecified) as the compound, how does the cell count reduction read?
Answer: 5.4%

Question: With `C/C(=N\NS(=O)(=O)c1ccc(Br)cc1)c1cccs1` as the compound, how does the cell count reduction read?
Answer: -23.7%

Question: For `C(=N/N1CCN(c2ccccc2)CC1)/c1cccs1`, which cell count reduction is on record?
Answer: -6.5%

Question: For `CCOC(=O)c1nc(C)n(-c2ccc(Cl)cc2Cl)n1`, which cell count reduction is on record?
Answer: -3.8%

Question: Which cell count reduction does the source give for `CCCCNC(=O)CSc1nc2ccc(NC(=O)CSc3nnc(COc4ccccc4C)n3C)cc2s1` here?
Answer: -20.8%

Question: Which cell count reduction does the source give for `Cc1ccc(NC(=S)NC(=O)c2ccc(-c3ccccc3)cc2)c(C)c1` here?
Answer: -14.1%

Question: For `COc1ccccc1-c1n[nH]c2c1[C@H](C)CC[C@H]2C(C)C`, which cell count reduction is on record?
Answer: -1.8%

Question: Which cell count reduction does the source give for `O=C(CCl)NNc1cccc(Cl)n1` here?
Answer: -9%

Question: For `COc1ccc(NS(=O)(=O)c2ccc(NC(=S)NC(=O)CC(C)C)cc2)cc1`, which cell count reduction is on record?
Answer: -22.5%

Question: Which cell count reduction does the source give for `O=C1CSC(c2ccccc2)N1c1nc(-c2ccc(Cl)cc2Cl)cs1` (stereo unspecified) here?
Answer: 12.4%

Question: For `CN(C)C(CNC(=O)CCCOc1ccccc1)c1ccco1` (stereo unspecified), which cell count reduction is on record?
Answer: -22.1%

Question: For `CC(Oc1ccc(-c2ccccc2)c(F)c1)c1ccn(S(=O)(=O)c2cccc3ccccc23)n1` (stereo unspecified), which cell count reduction is on record?
Answer: -7.1%

Question: With `Cc1ccc(N2CCN(C3=NC(=O)/C(=C\c4cccs4)S3)CC2)cc1` as the compound, how does the cell count reduction read?
Answer: -5.4%

Question: Which cell count reduction does the source give for `Cc1ccc(NC(=O)CN2CCc3ccccc3C2)cc1` here?
Answer: -11.7%

Question: For `COc1ccc(C(=O)N2CC3(C)CC2CC(C)(C)C3)cc1OC` (stereo unspecified), which cell count reduction is on record?
Answer: -11.5%

Question: With `N#Cc1ccccc1CN1C(=O)S/C(=C/c2cccn2-c2cccc(C(=O)O)c2)C1=O` as the compound, how does the cell count reduction read?
Answer: 7.4%

Question: Which cell count reduction does the source give for `CCOc1cc(CNCCN(C)C)c(Cl)cc1OCC(=O)NCCc1ccccc1` here?
Answer: 8.2%

Question: Which cell count reduction does the source give for `CCNC(=S)N1CCN(C(=O)c2ccco2)CC1` here?
Answer: 15%

Question: For `CCc1ccc(NC(=O)CN2C(=O)CSC2=O)cc1`, which cell count reduction is on record?
Answer: -18.2%

Question: Which cell count reduction does the source give for `COc1ccc(-c2c(C(C)=O)c(C)nc3sc4c(=O)n(-c5ccc(C)cc5)nnc4c23)cc1` here?
Answer: -14.8%

Question: With `c1ccc2c(CSCc3nc4ccccc4[nH]3)cccc2c1` as the compound, how does the cell count reduction read?
Answer: -12.2%

Question: With `COc1c(Cl)cc(C(=O)Nc2ccc(Cl)cn2)cc1Cl` as the compound, how does the cell count reduction read?
Answer: -4.4%

Question: Which cell count reduction does the source give for `CCCc1ccc(OCc2ccc(C(=O)N/N=C/c3cccc([N+](=O)[O-])c3)o2)c(OC)c1` here?
Answer: 11.6%

Question: For `CCCCNC(=O)c1onc(CSc2cccc(OC)c2)c1C(=O)O`, which cell count reduction is on record?
Answer: 10.5%

Question: With `Cc1cccc(CCNS(=O)(=O)c2ccc(S(=O)(=O)NC3CCCC3)cc2)c1` as the compound, how does the cell count reduction read?
Answer: -9.6%

Question: For `Cc1cccc(NC(=O)Cn2cc(C(=O)c3ccco3)c3ccccc32)c1`, which cell count reduction is on record?
Answer: 7.3%

Question: For `Cc1nn(Cc2ccc(C(=O)N3N=C(C(F)F)CC3(O)C(F)F)cc2)c(C)c1[N+](=O)[O-]` (stereo unspecified), which cell count reduction is on record?
Answer: -3.7%

Question: For `COc1ccc(Nc2nc(Cl)nc(NCc3ccco3)n2)cc1`, which cell count reduction is on record?
Answer: -4.3%

Question: With `COc1cc(OC)c(/C=N/NC(=O)c2ccc([N+](=O)[O-])cc2)cc1Br` as the compound, how does the cell count reduction read?
Answer: -34.5%

Question: Which cell count reduction does the source give for `S=c1[nH]nc(-c2ccc(Cl)cc2)n1CC1CCCO1` (stereo unspecified) here?
Answer: 3.6%

Question: With `COCn1c(COc2ccccc2)nc2ccccc21` as the compound, how does the cell count reduction read?
Answer: 19.1%

Question: With `C=C(Br)Cn1c(CCCC)nc2ccccc21` as the compound, how does the cell count reduction read?
Answer: -33.6%

Question: With `COCc1nc2ccccc2n1Cc1ccccc1Br` as the compound, how does the cell count reduction read?
Answer: 91% (active)

Question: With `CCCOc1ccc(C2NC(=O)NC(c3ccccc3)=C2C(C)=O)cc1OCC` (stereo unspecified) as the compound, how does the cell count reduction read?
Answer: -12.4%

Question: Which cell count reduction does the source give for `COC(=O)c1ccc(CSc2ccc3nnc(-c4ccccc4)n3n2)o1` here?
Answer: -24%

Question: For `Clc1ccc(-c2nnc(-c3ccccc3)nc2N2CCSCC2)cc1`, which cell count reduction is on record?
Answer: -18.9%

Question: For `CCc1ccc(C2C(C#N)=C(N)Oc3n[nH]c(CC(=O)OC)c32)cc1` (stereo unspecified), which cell count reduction is on record?
Answer: -7.4%

Question: With `CCCCNC(=O)CCNC(=O)c1ccc(C(C)(C)C)cc1` as the compound, how does the cell count reduction read?
Answer: -20.6%

Question: With `CC(C)N(c1ccccc1)c1ncnc(NCCC(=O)O)c1[N+](=O)[O-]` as the compound, how does the cell count reduction read?
Answer: -22.2%

Question: With `O=C(Nc1cccn(Cc2c(Cl)cccc2Cl)c1=O)c1ccc(Cl)cc1` as the compound, how does the cell count reduction read?
Answer: -3.1%

Question: With `Cc1[nH]n(-c2ccccc2)c(=O)c1CCOC(=O)c1ccc(C(F)(F)F)cc1` as the compound, how does the cell count reduction read?
Answer: -15.1%

Question: Which cell count reduction does the source give for `N/C(=N\OC(=O)CCC1CCCCC1)c1ccccn1` here?
Answer: -18.3%

Question: Which cell count reduction does the source give for `CCOC(=O)N1CCN(C(=O)CSc2ccc(Cl)cc2)CC1` here?
Answer: -31.7%

Question: Which cell count reduction does the source give for `CCOC(=O)N1CCN(C(=O)COc2ccc(Cl)cc2C)CC1` here?
Answer: 89.8% (active)

Question: Which cell count reduction does the source give for `CCOC(=O)N1CCN(C(=O)COc2ccc(Br)cc2)CC1` here?
Answer: -23.5%

Question: With `COc1ccccc1-n1cnc2cc(C(=O)NCC3CCCO3)ccc21` (stereo unspecified) as the compound, how does the cell count reduction read?
Answer: -9.3%

Question: Which cell count reduction does the source give for `Cn1ncc(Br)c1C(=O)NCc1cccs1` here?
Answer: 4.8%

Question: For `O=C(NCc1cccs1)c1ccc2c(c1)ncn2C1CCCC1`, which cell count reduction is on record?
Answer: 87.9% (active)

Question: With `CCOC(=O)c1sc(NC(=O)c2ccncc2)nc1C` as the compound, how does the cell count reduction read?
Answer: 3.6%

Question: Which cell count reduction does the source give for `O=C(CSc1ccccc1)Nc1ccc(NC(=O)c2ccco2)cc1` here?
Answer: -13%

Source: PubChem BioAssay AID848 (Columbia University Molecular Screening Center, 2007)
